{"source": "the supplement of paper PMC8728848", "binders": {"B1": {"name": "SynCAM (Mus musculus) (protein)", "chain": "MASAVLPSGSQCAAAAAVAAAAAPPGLRLRLLLLLLSAAALIPTGDGQNLFTKDVTVIEGEVATISCQVNKSDDSVIQLLNPNRQTIYFRDFRPLKDSRFQLLNFSSSELKVSLTNVSISDEGRYFCQLYTDPPQESYTTITVLVPPRNLMIDIQKDTAVEGEEIEVNCTAMASKPATTIRWFKGNKELKGKSEVEEWSDMYTVTSQLMLKVHKEDDGVPVICQVEHPAVTGNLQTQRYLEVQYKPQVHIQMTYPLQGLTREGDAFELTCEAIGKPQPVMVTWVRVDDEMPQHAVLSGPNLFINNLNKTDNGTYRCEASNIVGKAHSDYMLYVYDPPTTIPPP"}}, "assay_in_all_cases": "glycan array binding signal (z-score within array); higher = stronger binding", "conditions_in_all_cases": "glycan notation: IUPAC condensed, linker removed", "key": {"Gal3S(b1-4)Glc": {"biological_target": "Gal3S(b1-4)Glc", "summary_of_the_method": "(§1)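 Glycan array binding is given as a within-array Z-score, which can be read as non-binding when negative. The arrays, 3228 of them, came from the Consortium for Functional Glycomics database and were retained only where the protein sequence was available. Z-scores were averaged across arrays of the same protein sequence at different concentrations or buffers and across linkers.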"}, "[1]": {"biological_target": "Gal3S(b1-4)[Fuc(a1-3)]Glc6S", "summary_of_the_method": "as §1"}, "[2]": {"biological_target": "Gal3S(b1-4)[Fuc(a1-3)]GlcNAc6S", "summary_of_the_method": "as §1"}, "Gal3S6S(b1-4)GlcNAc": {"biological_target": "Gal3S6S(b1-4)GlcNAc", "summary_of_the_method": "as §1"}, "Gal3S6S(b1-4)GlcNAc6S": {"biological_target": "Gal3S6S(b1-4)GlcNAc6S", "summary_of_the_method": "as §1"}, "[3]": {"biological_target": "GalNAc(b1-3)Gal(a1-4)Gal(b1-4)GlcNAc", "summary_of_the_method": "as §1"}, "GalNAc(b1-4)GlcNAc": {"biological_target": "GalNAc(b1-4)GlcNAc", "summary_of_the_method": "as §1"}, "[4]": {"biological_target": "GlcNAc(a1-4)Gal(b1-4)GlcNAc", "summary_of_the_method": "as §1"}, "[5]": {"biological_target": "GlcNAc(b1-2)[GlcNAc(b1-6)]Man(a1-6)[GlcNAc(b1-4)][GlcNAc(b1-2)Man(a1-3)]Man(b1-4)GlcNAc(b1-4)GlcNAc", "summary_of_the_method": "as §1"}, "[6]": {"biological_target": "GlcNAc(b1-3)[GlcNAc(b1-4)][GlcNAc(b1-6)]GlcNAc", "summary_of_the_method": "as §1"}, "GlcNAc(b1-4)GlcNAc": {"biological_target": "GlcNAc(b1-4)GlcNAc", "summary_of_the_method": "as §1"}, "[7]": {"biological_target": "GlcNAc(b1-4)GlcNAc(b1-4)GlcNAc(b1-4)GlcNAc(b1-4)GlcNAc(b1-4)GlcNAc", "summary_of_the_method": "as §1"}, "Man(b1-4)GlcNAc": {"biological_target": "Man(b1-4)GlcNAc", "summary_of_the_method": "as §1"}, "[8]": {"biological_target": "Neu5Ac(a2-3)Gal(b1-3)GlcNAc(b1-2)Man", "summary_of_the_method": "as §1"}, "[9]": {"biological_target": "Neu5Ac(a2-3)Gal(b1-3)GlcNAc(b1-4)Gal(b1-4)Glc", "summary_of_the_method": "as §1"}, "[10]": {"biological_target": "Neu5Ac(a2-3)Gal(b1-3)[Fuc(a1-4)]GlcNAc", "summary_of_the_method": "as §1"}, "[11]": {"biological_target": "Neu5Ac(a2-3)Gal(b1-3)[Neu5Ac(a2-6)]GlcNAc(b1-3)[Fuc(a1-3)[Gal(b1-4)]GlcNAc(b1-6)]Gal(b1-4)Glc", "summary_of_the_method": "as §1"}, "[12]": {"biological_target": "Neu5Ac(a2-3)Gal(b1-4)GlcNAc(b1-2)[Neu5Ac(a2-3)Gal(b1-4)GlcNAc(b1-4)]Man(a1-3)[GlcNAc(b1-4)][Neu5Ac(a2-3)Gal(b1-4)GlcNAc(b1-2)[Neu5Ac(a2-3)Gal(b1-4)GlcNAc(b1-6)]Man(a1-6)]Man(b1-4)GlcNAc(b1-4)GlcNAc", "summary_of_the_method": "as §1"}, "[13]": {"biological_target": "Neu5Ac(a2-3)Gal(b1-4)[Fuc(a1-3)]GlcNAc(b1-2)Man", "summary_of_the_method": "as §1"}, "[14]": {"biological_target": "Neu5Ac(a2-6)Gal(b1-4)GlcNAc(b1-2)Man(a1-3)[Gal(b1-4)GlcNAc(b1-2)Man(a1-6)]Man(b1-4)GlcNAc(b1-4)GlcNAc", "summary_of_the_method": "as §1"}, "[15]": {"biological_target": "Neu5Ac(a2-6)Gal(b1-4)GlcNAc(b1-3)Gal(b1-4)GlcNAc(b1-3)Gal(b1-4)GlcNAc(b1-2)Man(a1-3)[Neu5Ac(a2-6)Gal(b1-4)GlcNAc(b1-3)Gal(b1-4)GlcNAc(b1-3)Gal(b1-4)GlcNAc(b1-2)Man(a1-6)]GalNAc", "summary_of_the_method": "as §1"}, "[16]": {"biological_target": "Neu5Ac(a2-6)Gal(b1-4)GlcNAc(b1-3)Gal(b1-4)GlcNAc(b1-3)GalNAc", "summary_of_the_method": "as §1"}, "Neu5Ac(b2-6)GalNAc": {"biological_target": "Neu5Ac(b2-6)GalNAc", "summary_of_the_method": "as §1"}, "Neu5Gc(a2-3)Gal(b1-4)Glc": {"biological_target": "Neu5Gc(a2-3)Gal(b1-4)Glc", "summary_of_the_method": "as §1"}, "[17]": {"biological_target": "Neu5Gc(a2-3)Gal(b1-4)GlcNAc", "summary_of_the_method": "as §1"}, "[18]": {"biological_target": "Neu5Gc(b2-6)Gal(b1-4)GlcNAc", "summary_of_the_method": "as §1"}}, "note": "Only a selection was taken, and the strongest signals are over-represented in it overall."}
{"binder": "B1", "values": [{"measurement": "glycan array binding signal (z-score)", "setting": "Gal3S(b1-4)Glc", "value": 1.95}, {"measurement": "glycan array binding signal (z-score)", "setting": "[1]", "value": 3.97}, {"measurement": "glycan array binding signal (z-score)", "setting": "[2]", "value": 1.22}, {"measurement": "glycan array binding signal (z-score)", "setting": "Gal3S6S(b1-4)GlcNAc", "value": 2.56}, {"measurement": "glycan array binding signal (z-score)", "setting": "Gal3S6S(b1-4)GlcNAc6S", "value": 2.69}, {"measurement": "glycan array binding signal (z-score)", "setting": "[3]", "value": 2.45}, {"measurement": "glycan array binding signal (z-score)", "setting": "GalNAc(b1-4)GlcNAc", "value": 2.71}, {"measurement": "glycan array binding signal (z-score)", "setting": "[4]", "value": -1.14}, {"measurement": "glycan array binding signal (z-score)", "setting": "[5]", "value": -0.782}, {"measurement": "glycan array binding signal (z-score)", "setting": "[6]", "value": 2.58}, {"measurement": "glycan array binding signal (z-score)", "setting": "GlcNAc(b1-4)GlcNAc", "value": -1.17}, {"measurement": "glycan array binding signal (z-score)", "setting": "[7]", "value": 0.16}, {"measurement": "glycan array binding signal (z-score)", "setting": "Man(b1-4)GlcNAc", "value": -0.306}, {"measurement": "glycan array binding signal (z-score)", "setting": "[8]", "value": -0.517}, {"measurement": "glycan array binding signal (z-score)", "setting": "[9]", "value": -0.756}, {"measurement": "glycan array binding signal (z-score)", "setting": "[10]", "value": 0.283}, {"measurement": "glycan array binding signal (z-score)", "setting": "[11]", "value": -0.498}, {"measurement": "glycan array binding signal (z-score)", "setting": "[12]", "value": 0.594}, {"measurement": "glycan array binding signal (z-score)", "setting": "[13]", "value": 3.11}, {"measurement": "glycan array binding signal (z-score)", "setting": "[14]", "value": -0.518}, {"measurement": "glycan array binding signal (z-score)", "setting": "[15]", "value": 2.42}, {"measurement": "glycan array binding signal (z-score)", "setting": "[16]", "value": -0.464}, {"measurement": "glycan array binding signal (z-score)", "setting": "Neu5Ac(b2-6)GalNAc", "value": -0.413}, {"measurement": "glycan array binding signal (z-score)", "setting": "Neu5Gc(a2-3)Gal(b1-4)Glc", "value": -0.801}, {"measurement": "glycan array binding signal (z-score)", "setting": "[17]", "value": -0.921}, {"measurement": "glycan array binding signal (z-score)", "setting": "[18]", "value": 0.145}]}
